Assay [1] can be described thus: resazurin metabolic signal in HepG2 cells – cell-based, resazurin fluorescence, 24 h, PK04 Diversity Set, profiling panel (AID 1172). Further: test concentration not given here. The note with it: HepG2 viability, higher = more signal.
Assay [2] can be described thus: budding yeast growth changes without added modifier – OD600, strain BY4716, 24 h, basal condition, primary screen (AID 1173). As to conditions: S. cerevisiae BY4716 growth, OD600, 24 h; higher = more signal, called active from +8 up or from −8 down.
Assay [3] in a line: viability profiling in MM1S myeloma cells – cell-based, resazurin fluorescence, basal, 24 h, PK04 Diversity Set, profiling panel (AID 1174). Further: test concentration not given here. The note with it: higher = more signal, called active from +8 up or from −8 down. (In general: The colour change of resazurin is a common sign of viable cells or microbes.)
For assay [4], the target named is Dihydroorotate dehydrogenase (quinone), mitochondrial (Plasmodium falciparum (isolate 3D7)) (UniProt Q08210). Description: inhibition of P. falciparum DHODH – biochemical, C-terminal His tag, absorbance 600 nm, primary screen (AID 1175).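 Further: recombinant parasite enzyme with a five histidine tag at its C terminus; test concentration not given here.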 As to conditions: PfDHODH enzyme, DCIP absorbance 600 nm; higher = more signal, called active from +8 up or from −8 down.
Assay [5] can be described thus: inhibition of PAO1 biofilm formation – strain PAO1, LB-PBS medium, absorbance 600 nm, primary screen (AID 1176). Further: test concentration not given here. The note with it: P. aeruginosa PAO1 growth/biofilm, A600, 12 h; higher = more signal.
Assay [6] in a line: growth modulation of vineyard yeast isolate – strain RM11-1a, OD600, basal, 24 h, primary screen (AID 1177).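 Further: cultures grown under basal conditions with no added stressor; test concentration not given here.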 The note with it: S. cerevisiae RM11-1a growth, OD600, 24 h; higher = more signal, called active from +8 up or from −8 down.
A short description of assay [7]: growth of efflux-deficient E. coli DRC39 – strain DRC39, OD650, 24 h, E. coli filamentation inducers, primary screen (AID 1178).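 Further: growth measured as culture turbidity by optical density at 650 nm; test concentration not given here.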 As to conditions: E. coli DRC39 acrAB, higher = more signal, called active from +8 up or from −8 down.
Assay [8] is described as follows: growth of efflux-deficient E. coli DRC39 – strain DRC39, OD650, 48 h, E. coli filamentation inducers, primary screen (AID 1179).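 Further: screen aims at cell division blockers that make cells filament.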 As to conditions: E. coli DRC39 delta-acrAB growth, higher = more signal, called active from +8 up or from −8 down.
Assay [9] in a line: viability profiling in RPMI8226 myeloma cells – cell-based, resazurin fluorescence, basal, 24 h, PK04 Diversity Set, profiling panel (AID 1180).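 Further: RPMI8826 multiple myeloma cell line at 5000 cells per well; test concentration not given here.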 The note with it: higher = more signal.
The target in assay [10] is E3 ubiquitin-protein ligase XIAP (Homo sapiens) (UniProt P98170). Description: small molecules binding XIAP protein – biophysical, small-molecule microarray, fluorescence 635 nm, primary screen (AID 1181).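 Further: score merges 667 nm emission and signal to noise over triplicate slides.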 The note with it: higher = more signal.

The source made the active and inactive calls. Unless noted, how the calls were made is not given here.

Dihydroorotate dehydrogenase (quinone), mitochondrial (Plasmodium falciparum (isolate 3D7)), sequence (Q08210 whole entry, looked up): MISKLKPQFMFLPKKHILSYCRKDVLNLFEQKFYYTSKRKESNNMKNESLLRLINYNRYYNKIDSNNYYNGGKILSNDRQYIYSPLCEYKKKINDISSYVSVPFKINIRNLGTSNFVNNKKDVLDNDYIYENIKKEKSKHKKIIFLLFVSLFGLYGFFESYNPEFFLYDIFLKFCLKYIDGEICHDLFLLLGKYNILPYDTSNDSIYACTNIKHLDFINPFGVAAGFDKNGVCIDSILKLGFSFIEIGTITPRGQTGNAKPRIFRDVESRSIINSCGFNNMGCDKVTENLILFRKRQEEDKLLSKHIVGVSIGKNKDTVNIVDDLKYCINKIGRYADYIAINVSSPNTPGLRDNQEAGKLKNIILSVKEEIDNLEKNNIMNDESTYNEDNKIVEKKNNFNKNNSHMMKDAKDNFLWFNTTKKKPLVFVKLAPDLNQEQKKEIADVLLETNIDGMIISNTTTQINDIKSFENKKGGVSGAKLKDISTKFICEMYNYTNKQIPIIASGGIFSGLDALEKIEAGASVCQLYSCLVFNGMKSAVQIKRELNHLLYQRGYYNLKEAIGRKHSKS
E3 ubiquitin-protein ligase XIAP (Homo sapiens), sequence (P98170 whole entry, looked up): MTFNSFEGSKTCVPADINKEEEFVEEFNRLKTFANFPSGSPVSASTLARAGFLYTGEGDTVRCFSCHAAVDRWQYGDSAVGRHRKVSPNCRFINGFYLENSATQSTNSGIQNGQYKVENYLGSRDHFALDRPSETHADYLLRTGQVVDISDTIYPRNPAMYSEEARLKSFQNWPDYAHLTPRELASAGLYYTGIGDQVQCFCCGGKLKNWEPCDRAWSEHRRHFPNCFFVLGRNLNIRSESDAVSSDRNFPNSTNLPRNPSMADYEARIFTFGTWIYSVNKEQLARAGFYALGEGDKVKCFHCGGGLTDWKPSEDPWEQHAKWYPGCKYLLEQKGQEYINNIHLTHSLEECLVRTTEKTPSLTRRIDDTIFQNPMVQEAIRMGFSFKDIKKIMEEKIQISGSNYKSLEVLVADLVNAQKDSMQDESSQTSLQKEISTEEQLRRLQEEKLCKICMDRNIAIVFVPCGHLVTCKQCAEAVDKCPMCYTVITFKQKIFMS

For `CCOC(=O)C[C@H]1[C@H](OC(=O)c2ccc(C(=O)c3ccccc3)cc2)[C@@H](NC(=O)c2ccc3ccccc3c2)c2cc(OCCCO)ccc2N1C(=O)Cc1ccc(OC)cc1`, the z-score was -0.0265 in [1]; -0.291 (inactive) in assay [2]; 0.238 (inactive) in assay [3]; -0.382 (inactive) in assay [5]; 0.4 (inactive) in assay [6]; -0.276 (inactive) in assay [7]. The z-score in [8] is 0.471 (inactive); in assay [9], 0.287. Besides, the composite z-score in [4] was -0.148 (inactive); in assay [10], -0.12.
For the molecule `CCC[C@@H]1C[C@@]1(CCC)[C@@H](NS(=O)(=O)c1cccc2cccnc12)c1ccc(Cl)cc1`, the z-score in assay [1] was -0.0373; in [2] it was 1.43 (inactive); in [3], -0.151 (inactive); in [5], 0.908 (inactive); in assay [6] it was 1.24 (inactive); in [7], -0.251 (inactive). Besides, the figures for the z-score in assay [8] and in [9] were -0.0357 (inactive) and -0.0909, respectively. Besides, the results for the composite z-score in assay [4] and in assay [10] were 0.283 (inactive) and 0.0999, respectively.
On to `COc1cc(COC(C)=O)ccc1OC(C)=O`, for which the z-score was 0.858 in [1]; -0.715 (inactive) in assay [2]; 0.101 (inactive) in [3]; 0.317 (inactive) in assay [5]; -1.35 (inactive) in [6]; 1.17 (inactive) in assay [7]. Also, the z-score in assay [8] was 0.871 (inactive); in [9], 0.614. Also, the composite z-score in assay [4] is -0.942 (inactive); in assay [10], -0.269.
Turning to `CCC[C@@H]1C[C@@]1(CCC)[C@@H](NC(=O)c1ccccc1)c1cccc(Cl)c1`, the z-score is -0.141 in assay [1]; 1.74 (inactive) in assay [2]; 0.208 (inactive) in assay [3]; -0.195 (inactive) in assay [5]; 2.26 (inactive) in assay [6]; -0.557 (inactive) in [7]. The values for the z-score in assay [8] and in assay [9] were -0.514 (inactive) and 1.09, respectively. Further, the composite z-score in assay [4] was 0.249 (inactive); in assay [10] it was -0.0326.
Consider `CCCCCCc1nc(-c2ccc(OC)nc2)cc2c1[Si](C(C)C)(C(C)C)O[C@H]2c1ccccc1`, for which the z-score in [1] is 0.153; in assay [2] it was 0.676 (inactive); in assay [3] it was 0.0809 (inactive); in assay [5], 0.256 (inactive); in assay [6] it was 0.056 (inactive); in assay [7] it was 0.231 (inactive). Besides, the figures for the z-score in assay [8] and in assay [9] were -0.0838 (inactive) and 0.732, respectively. Besides, the composite z-score was -0.0348 (inactive) in assay [4] and -0.241 in [10].
Consider `C=C(C)[C@@H]1CC=C(C(O)C2C=CC3C(=O)N(C)C(=O)C3N2Nc2ccccc2)CC1` (stereo not given in full), for which the z-score was -0.709 in assay [1]; 0.773 (inactive) in assay [2]; -1.03 (inactive) in assay [3]; 0.751 (inactive) in assay [5]; 1.45 (inactive) in [6]; -0.683 (inactive) in assay [7]. Besides, the z-score in [8] was -0.472 (inactive); in [9], -0.581. The composite z-score is 0.849 (inactive) in [4] and 0.0688 in assay [10].
Take `COc1cc2c(cc1O)C(C1CC1)N(Cc1sc3ccccc3c1Cl)CC2` (stereo not given): the z-score in [1] was -1.58; in [2], -18.3 (active); in [3], -0.789 (inactive); in assay [5], -1.33 (inactive); in assay [6], -22 (active); in assay [7] it was 0.531 (inactive). In addition, the z-score in assay [8] was -0.75 (inactive); in [9], -1.42. Besides, the results for the composite z-score in assay [4] and in [10] were -0.931 (inactive) and -0.031, respectively.
With `C=CCC(OC(C)=O)[C@@H]1[C@@H](N(Cc2cc3ccccc3o2)C(=O)c2cccc3ccccc23)c2cc(OCCCO)ccc2N1C(=O)c1ccc(-c2ccccc2)cc1` (stereo not given in full), the z-score is -1.11 in [1]; -0.356 (inactive) in [2]; 0.353 (inactive) in [3]; -1.27 (inactive) in [5]; -0.208 (inactive) in assay [6]; 0.75 (inactive) in assay [7]. In addition, the z-score in [8] was -0.11 (inactive); in [9] it was 0.03. The composite z-score in assay [4] was -0.0369 (inactive); in assay [10], -0.256.
As for `CN(C)CCCC[C@@H]1NC(=O)[C@@H]2C[C@H](C(=O)NCCCCCCN)[C@H](c3cccc(OCCO)c3)N2C1=O`, the z-score in assay [1] is -0.06; in [2] it was -0.543 (inactive); in assay [3] it was 0.124 (inactive); in assay [5] it was 0.187 (inactive); in assay [6] it was -1.17 (inactive); in assay [7] it was -0.459 (inactive). Also, the z-score in assay [8] was -1 (inactive); in assay [9] it was -0.851. For the same molecule, the composite z-score in assay [4] was -0.981 (inactive); in assay [10], 0.115.
In the case of `CC1CC/C=C\[C@H]2OC34C=CCN(C(C)(C)C)C(=O)[C@H]3N(C(C)CO)C(=O)[C@@H]4C2C(=O)O1` (stereo not given in full), the z-score in [1] was 0.0366; in [2], -0.623 (inactive); in [3], -2.21 (inactive); in [5] it was -0.525 (inactive); in assay [6], 0.723 (inactive); in assay [7], 0.606 (inactive). For the same molecule, the z-score in [8] was 0.771 (inactive); in assay [9], -0.0501. In addition, the figures for the composite z-score in [4] and in assay [10] were -3.09 (inactive) and 0.501, respectively.
In the case of `COC(=O)c1c(CC[C@@H](CO)NC(=O)NCCn2cc(C3(O)CCCC3)nn2)oc(C(C)=O)c1C(=O)OC`, the z-score in [1] is -0.777; in assay [2], -0.394 (inactive); in assay [3], -0.691 (inactive); in assay [5] it was 0.173 (inactive); in [6] it was -0.77 (inactive); in assay [7], -0.426 (inactive). Further, the z-score in assay [8] is -0.828 (inactive); in assay [9], -0.581. Moreover, the composite z-score in [4] was -0.35 (inactive); in assay [10] it was -0.0343.
With `NC(=O)NCC#Cc1ccc2c(c1)[C@]1(C(=O)N2)[C@H](C(N)=O)[C@H]2C(=O)O[C@H](c3ccccc3)[C@H](c3ccccc3)N2[C@@H]1c1ccc(O)cc1`, the z-score was 0.584 in assay [1]; -0.911 (inactive) in assay [2]; 0.204 (inactive) in assay [3]; -0.212 (inactive) in assay [5]; -0.732 (inactive) in assay [6]; 0.0883 (inactive) in assay [7]. The z-score in assay [8] is -0.612 (inactive); in [9], -0.0275. For the same molecule, the results for the composite z-score in [4] and in [10] were -0.405 (inactive) and 0.156, respectively.

Values taken from PubChem BioAssay.
